Inconclusive results are not listed. The source holds several records for some structures; these can differ, active in one and inactive in another. Activity calls are given as the source filed them. The calls were made as follows: active = hit-call score of the fitted dose curve at least 0.9, where 1 is the maximum; inconclusive = response in the unintended direction; inactive = score below 0.9.
Test: ATG_XTT_Cytotoxicity: Cytotoxicity Assessment in the Attagene TRANS-FACTORIAL HepG2 Assay (AID 2283584);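 as to AC50: cells exposed to compound for 24 h before reading; active means loss of viability signal versus DMSO baseline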
Method: ATG_XTT_Cytotoxicity is a cell-based, single-readout assay that uses HepG2, a human liver cell line, with measurements taken at 24 hours after chemical dosing in a 24-well plate.ATG_XTT_Cytotoxicity is one of one assay component(s) measured or calculated from the ATG_XTT_Cytotoxicity assay. It is designed to make measurements of cell number, a form of viability reporter, as detected with […] signals by XTT cytotoxicity assay technology.Data from the assay component ATG_XTT_Cytotoxicity was analyzed into 1 assay endpoint. This assay endpoint, ATG_XTT_Cytotoxicity, was analyzed in the positive analysis fitting direction relative to DMSO as the negative control and baseline of activity. Using a type of viability reporter, loss-of-signal activity can be used to understand changes in the viability. Furthermore, this assay endpoint can be referred to as a primary readout, because the performed assay has only produced 1 assay endpoint. To generalize the intended target to other relatable targets, this assay endpoint is annotated to the cell cycle intended target family, where the subfamily is cytotoxicity.
Human liver HepG2 cells are transiently transfected with multiple reporter transcription units (MRTUs) in 6-well plates using FuGene 6 reagent (Roche; 3 ml FuGene/1 mg DNA). The MRTU constructs are regulated by a cis-regulating element (promoter). […] A major difference between the CIS and TRANS system is that in CIS activities of endogenous TFs are measured, whereas the TRANS assay evaluates changes in activities of exogenous, chimeric NR-Gal4 proteins. […] At the end of 24 hour incubation, total RNA was isolated using TriZol reagent (Invitrogen). The isolated RNA is then reverse-transcribed using oligo(dT) primer and Mo-MLV reverse transcriptase (Invitrogen) with DNAse I (Ambion) treatment for 30 min. The one-tenth of the produced cDNA was amplified by PCR using Taq DNA polymerase (Invitrogen) and two reporter sequence-specific primers. The PCR products were fluorescently labeled by primer extension with 6-arboxyfluorescein (6-FAM) 5'-labeled reporter sequence-specific primer (2 min at 95 C, 20 s at 68 C and 10 min at 72 C) and these products were digested with 5U of HpaI (New England Biolabs) for 2h at 37 C. The fragments were purified using Qiaquick PCR columns (Qiagen), analyzed on an ABI 3130xL genetic analyzer (Applied Biosystems) with peak positions identified by using a set of X-rhodamine (ROX)-labeled MapMarker1000 molecular weight standards (BioVentures). The raw capillary electrophoresis data was processed using Attagraph software (Attagene).

Q: For Cc1c2ccccc2c(C)c2c1ccc1ccccc12, which AC50 is on record?
A: 56.2 µM (active)

Q: And the outcome?
A: inactive

Q: With O=C1c2ccccc2C(=O)N1CCc1noc(-c2ccc(CN3CCCCCC3)s2)n1 as the compound, how does the outcome read?
A: inactive

Q: Which outcome does the source give for CCO[Si](CCCNC(N)=O)(OCC)OCC here?
A: inactive

Q: Which AC50 does the source give for CN(C)c1ccc(C(=C2C=CC(=[N+](C)C)C=C2)c2ccc(N(C)C)cc2)cc1 here?
A: 12.3 µM (active)

Q: Which outcome does the source give for O=c1[nH]sc2ccccc12 here?
A: inactive

Q: Which outcome does the source give for CCCCCCCCCCCC[N+](C)(C)C here?
A: inactive

Q: For COc1cc(C(=O)NC2CCN(C)CC2)ccc1Nc1ncc2c(n1)N(C1CCCC1)CC(F)(F)C(=O)N2C, which outcome is on record?
A: inactive

Q: Which outcome does the source give for Cc1ccc(C(C)C)cc1 here?
A: inactive

Q: With CN1C(=O)CC[C@H]1c1cccnc1 as the compound, how does the outcome read?
A: inactive

Q: With C[C@]12CC[C@@H]3c4ccc(O)cc4CC[C@H]3[C@@H]1CC[C@H]2O as the compound, how does the outcome read?
A: inactive

Q: For CCCCCCCC[Si](OCC)(OCC)OCC, which outcome is on record?
A: inactive

Q: With CCCCCCCCOC(=O)c1cc(O)c(O)c(O)c1 as the compound, how does the outcome read?
A: inactive

Q: For Oc1ccc2ccccc2c1, which outcome is on record?
A: inactive

Q: Which outcome does the source give for CC(O)CC(C)(C)O (stereo not given) here?
A: inactive

Q: For c1ccc2ccccc2c1, which outcome is on record?
A: inactive

Q: For CN1C(=O)N(c2ccccc2Br)Cc2cnc(Nc3ccc4c(c3)OCC(CO)O4)nc21 (stereo not given), which outcome is on record?
A: inactive

Q: With CCN(Cc1cccc(S(=O)(=O)O)c1)c1ccc(C(=C2C=CC(=[N+](CC)Cc3cccc(S(=O)(=O)O)c3)C=C2)c2ccccc2S(=O)(=O)[O-])cc1 as the compound, how does the outcome read?
A: inactive

Q: With CCCCOC(=O)c1ccc(O)cc1 as the compound, how does the outcome read?
A: inactive

Q: Which outcome does the source give for O=C1CCC(C2CCCCC2)CC1 here?
A: inactive

Q: With O=C1O[C@H]([C@@H](O)CO)C(O)=C1O as the compound, how does the outcome read?
A: inactive

Q: Which outcome does the source give for O=C(O)Cc1cc(I)c(Oc2ccc(O)c(I)c2)c(I)c1 here?
A: inactive

Q: With Clc1ccccc1C(c1ccccc1)(c1ccccc1)n1ccnc1 as the compound, how does the AC50 read?
A: 24.2 µM (active)

Q: With CO[C@H]1/C=C/O[C@@]2(C)Oc3c(C)c(O)c4c(O)c(c(/C=N/N5CCN(C)CC5)c(O)c4c3C2=O)NC(=O)/C(C)=C\C=C\[C@H](C)[C@H](O)[C@@H](C)[C@@H](O)[C@@H](C)[C@H](OC(C)=O)[C@@H]1C as the compound, how does the outcome read?
A: inactive

Q: For OCCO, which outcome is on record?
A: inactive

Q: For CCCCCCCCCCCO, which outcome is on record?
A: inactive

Q: For O=c1c(-c2ccc(O)cc2)coc2cc(O)cc(O)c12, which outcome is on record?
A: inactive

Q: For CC/C(=C(/CC)c1ccc(O)cc1)c1ccc(O)cc1, which outcome is on record?
A: inactive

Q: For CC(=O)N1CCN(c2ccc(OC[C@H]3CO[C@](Cn4ccnc4)(c4ccc(Cl)cc4Cl)O3)cc2)CC1, which outcome is on record?
A: inactive

Q: For C[C@]12CC[C@@H]3c4ccc(O)cc4CC[C@H]3[C@@H]1CCC2=O, which outcome is on record?
A: inactive

Q: Which outcome does the source give for CCCCOC(=O)CC(CC(=O)OCCCC)(OC(C)=O)C(=O)OCCCC here?
A: inactive

Q: Which outcome does the source give for Cc1oc2c(NC(=O)c3c(Cl)cccc3Cl)cccc2c1C(C)(C)O here?
A: inactive

Q: With Cc1cc(F)ccc1-c1cc(N2CC[C@@H](O)[C@H]2CO)ncc1N(C)C(=O)C(C)(C)c1cc(C(F)(F)F)cc(C(F)(F)F)c1 as the compound, how does the AC50 read?
A: 23.3 µM (active)

Q: Which outcome does the source give for Cc1cn([C@H]2C[C@H](N=[N+]=[N-])[C@@H](CO)O2)c(=O)[nH]c1=O here?
A: inactive

Q: With CC(C)(C)c1csc(-c2cc3cc(OCc4ccccc4CC(=O)O)ccc3o2)n1 as the compound, how does the outcome read?
A: inactive

Q: Which outcome does the source give for CCCCCCCCOc1ccc(C(=O)c2ccccc2)c(O)c1 here?
A: inactive

Q: Which outcome does the source give for Cc1ncc(CO)c(CO)c1O here?
A: inactive

Q: Which outcome does the source give for CC(C)(c1cc(Br)c(O)c(Br)c1)c1cc(Br)c(O)c(Br)c1 here?
A: inactive

Q: For CCCCCc1ccc(N)cc1, which outcome is on record?
A: inactive

Q: With O=C(OCCCCCCOC(=O)c1ccccc1)c1ccccc1 as the compound, how does the outcome read?
A: inactive

Reference: PubChem BioAssay (EPA / NIEHS)
